Measurements: PubChem BioAssay AID1159580 (chemical genetic matrix, 2015)
Where “and” joins values, the source holds several entries; their conditions need not be identical. Equal values may be shown once. Among all 5,500 compounds or so, about 2,000 (36%) were called active. Inconclusive results (about 18%) are left out. Rule as the data show it: active = normalized growth mostly below about 0.91 (no sharp cut-off); inconclusive = no clear call, values can overlap the other calls; inactive = mostly above about 0.92. This is one part of the list.

Experiment: chemical genetic growth profiling, strain panel (AID 1159580);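 also: tested at 20 µM; growth read once vehicle control cultures reached saturation at 30 °C; 1 = growth at the plate median or of vehicle wells; lower values mean less growth of the strain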
Settings: S. cerevisiae deletion strains, growth OD

Measured: normalized growth

CNC(=O)O/N=C(\C)SC
inactive: locus YAL013W, strain DEP1, active compounds read low 1 | locus YAL021C, strain ccr4, active compounds read low 0.987 | locus YAL026C, strain drs2, active compounds read low 1 | locus YAL030W, strain snc1, active compounds read low 1.01 | locus YBL061C, strain skt5, active compounds read low 1 | locus YBR009C, strain hhf1, active compounds read low 1.01 | locus YBR021W, strain FUR4, active compounds read low 1.03 | locus YBR023C, strain chs3, active compounds read low 1 | locus YBR171W, strain sec66, active compounds read low 1 | locus YBR229C, strain ROT2, active compounds read low 1.01 | locus YBR231C, strain swc5, active compounds read low 1 | locus YBR279W, strain paf1, active compounds read low 0.999 | locus YCL011C, strain gbp2, active compounds read low 1.01 | locus YCL016C, strain dcc1, active compounds read low 0.998 | locus YCL029C, strain bik1, active compounds read low 0.983 | locus YCL061C, strain MRC1, active compounds read low 1 | locus YCL069W, strain vba3, active compounds read low 1 | locus YCR088W, strain abp1, active compounds read low 1 | locus YDL005C, strain med2, active compounds read low 1 | locus YDL035C, strain GPR1, active compounds read low 1.02 | locus YDL040C, strain nat1, active compounds read low 0.999 | locus YDL074C, strain BRE1, active compounds read low 1.07 | locus YDL101C, strain DUN1, active compounds read low 1.02 | locus YDL134C, strain PPH21, active compounds read low 1.01 | locus YDL185W, strain tfp1, active compounds read low 0.988 | locus YDL192W, strain arf1, active compounds read low 0.981 | locus YDR001C, strain nth1, active compounds read low 1 | locus YDR069C, strain doa4, active compounds read low 1 | locus YDR101C, strain arx1, active compounds read low 0.983 | locus YDR137W, strain rgp1, active compounds read low 1.01 | locus YDR150W, strain NUM1, active compounds read low 1.01 | locus YDR159W, strain sac3, active compounds read low 1 | locus YDR162C, strain NBP2, active compounds read low 0.987 | locus YDR195W, strain ref2 0.971 | locus YDR297W, strain sur2, active compounds read low 1.02 | locus YDR318W, strain mcm21, active compounds read low 0.994 | locus YDR334W, strain swr1, active compounds read low 0.999 | locus YDR335W, strain msn5, active compounds read low 0.997 | locus YDR388W, active compounds read low 0.984 | locus YDR392W, strain spt3, active compounds read low 1 | locus YDR502C, strain sam2, active compounds read low 0.993 | locus YEL003W, strain gim4, active compounds read low 1 | locus YEL037C, strain rad23, active compounds read low 1 | locus YEL061C, strain CIN8 (second series), active compounds read low 1 | locus YEL061C, strain CIN8, active compounds read low 1.01 | locus YER015W, strain faa2, active compounds read low 0.982 | locus YER016W, strain bim1, active compounds read low 1 | locus YER110C, active compounds read low 0.977 | locus YER111C, strain swi4, active compounds read low 0.996 | locus YER155C, strain BEM2 (second series), active compounds read low 1.01 | locus YER155C, strain BEM2, active compounds read low 1.01 | locus YER167W, strain BCK2, active compounds read low 0.993 | locus YFR010W, strain ubp6, active compounds read low 0.997 | locus YGL078C, strain dbp3, active compounds read low 0.98 | locus YGL086W, strain mad1, active compounds read low 0.984 | locus YGL167C, strain pmr1, active compounds read low 0.996 | locus YGL173C, strain kem1, active compounds read low 0.991 | locus YGL227W, strain vid30, active compounds read low 1.01 | locus YGL240W, strain doc1, active compounds read low 0.987 | locus YGL248W, strain PDE1, active compounds read low 1.04 | locus YGL253W, strain hxk2, active compounds read low 0.998 | locus YGR078C, strain PAC10, active compounds read low 1 | locus YGR135W, strain pre9, active compounds read low 0.998 | locus YGR229C, strain SMI1, active compounds read low 1.03 | locus YGR252W, strain gcn5, active compounds read low 0.986 | locus YHR013C, strain ard1, active compounds read low 0.998 | locus YHR027C, strain rpn1, active compounds read low 0.989 | locus YHR030C, strain SLT2, active compounds read low 0.988 and 1.07 | locus YHR079C, strain IRE1 (second series), active compounds read low 0.993 | locus YHR079C, strain IRE1, active compounds read low 1.05 | locus YHR094C, strain hxt1, active compounds read low 0.983 | locus YHR129C, strain ARP1, active compounds read low 1.01 | locus YHR142W, strain chs7, active compounds read low 1.01 | locus YHR200W, strain rpn10, active compounds read low 0.99 | locus YIL066C, strain RNR3, active compounds read low 1.03 | locus YIL073C, strain SPO22, active compounds read low 0.995 | locus YIL125W, strain kgd1, active compounds read low 0.986 | locus YIR030C, strain dcg1, active compounds read low 0.98 | locus YJL092W, strain hpr5, active compounds read low 0.996 | locus YJL095W, strain BCK1 (second series), active compounds read low 0.996 | locus YJL095W, strain BCK1, active compounds read low 1.01 and 1.04 | locus YJL115W, strain asf1, active compounds read low 1 | locus YJL129C, strain trk1, active compounds read low 1.01 | locus YJL134W, strain LCB3, active compounds read low 1.02 | locus YJL154C, strain vps35, active compounds read low 0.999 | locus YJL164C, strain tpk1, active compounds read low 1 | locus YJL166W, strain qcr8, active compounds read low 1 | locus YJL168C, strain set2, active compounds read low 0.989 | locus YJL187C, strain SWE1 (second series), active compounds read low 1.01 | locus YJL187C, strain SWE1, active compounds read low 1.02 | locus YJR043C, strain POL32, active compounds read low 1.01 | locus YJR066W, strain TOR1, active compounds read low 0.988
